Counter-ions that a name gives are not always drawn.
Tested on: MDA-MB-468
Experiment: phospho-S6 immunofluorescence (DAPI-normalised), per-plate z-score; higher = higher phospho-S6 signal (less pathway suppression)
Conditions: co-treatment: vehicle; 24 h
Method: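 GPCR-targeted compound library (MedChemExpress HY-L006) tested on MDA-MB-468 PTEN-null TNBC cells in 384-well plates at 0.1, 1 or 10 uM, combined with vehicle, GDC0941 450 nM or lapatinib 1 uM, for 24 h. Phospho-S6 (S240/244) immunofluorescence normalised to DAPI and expressed as a per-plate z-score; values are the mean of biological triplicates.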

**Q.** Which “phospho-S6 immunofluorescence (z-score)” value does the source give for CC(C)c1cc(-c2ccc(F)c3ccccc23)nc(N)n1 (compound 10 µM) here?
**A.** Its value is 1.08.

**Q.** For COc1cc(C(C)=O)ccc1OCCCN1CCC(c2noc3cc(F)ccc23)CC1 [Iloperidone] (compound 10 µM), which “phospho-S6 immunofluorescence (z-score)” value is on record?
**A.** Its value is 0.38.

**Q.** For CNCCc1ccccn1 [Betahistine (dihydrochloride)] (compound 10 µM), which “phospho-S6 immunofluorescence (z-score)” value is on record?
**A.** The value was -0.72.

**Q.** For COCCOc1ccc(N2CCN(CCn3ncc4c3nc(N)n3nc(-c5ccco5)nc43)CC2)cc1 [Preladenant] (compound 10 µM), which “phospho-S6 immunofluorescence (z-score)” value is on record?
**A.** The value was 0.97.

**Q.** How did the “phospho-S6 immunofluorescence (z-score)” value turn out when COCCc1ccc(OCC(O)CNC(C)C)cc1 (configuration not stated) [Metoprolol (Succinate)] (compound 10 µM) was run?
**A.** Its value is 1.15.

**Q.** Which “phospho-S6 immunofluorescence (z-score)” value does the source give for O=C(O)COc1cccc(CN(Cc2ccc(-n3cccn3)cc2)S(=O)(=O)c2cccnc2)c1 [Taprenepag] (compound 10 µM) here?
**A.** Its value is -0.73.

**Q.** With C[C@H](NC(=O)c1c(C(F)F)nn(C)c1Oc1cccc(C(F)(F)F)c1)c1ccc(C(=O)O)cc1 (compound 10 µM) as the compound, how does the “phospho-S6 immunofluorescence (z-score)” value read?
**A.** The value was -0.56.

**Q.** Which “phospho-S6 immunofluorescence (z-score)” value does the source give for c1cnc(NCc2ccc(CNc3ncccn3)cc2)nc1 (compound 10 µM) here?
**A.** The value was -0.11.

**Q.** How did the “phospho-S6 immunofluorescence (z-score)” value turn out when Cc1nn(C)c2c1C(c1ccc(C(F)(F)F)cc1)C(C#N)=C(N)O2 (configuration not stated) (compound 10 µM) was run?
**A.** The value was 2.57.

**Q.** With C[C@H]1CN(C[C@H](Cc2ccccc2)C(=O)NCC(=O)O)CC[C@@]1(C)c1cccc(O)c1 [Alvimopan (dihydrate)] (compound 10 µM) as the compound, how does the “phospho-S6 immunofluorescence (z-score)” value read?
**A.** Its value is -0.86.

**Q.** Which “phospho-S6 immunofluorescence (z-score)” value does the source give for Cc1cc(OCCCS(C)(=O)=O)cc(C)c1-c1cccc(COc2ccc3c(c2)OC[C@H]3CC(=O)O)c1 (compound 10 µM) here?
**A.** Its value is -0.32.

**Q.** With CN1CCN(CCc2ccc(Cl)c(Cl)c2)CC1 [BD1063 (dhydrochloride)] (compound 10 µM) as the compound, how does the “phospho-S6 immunofluorescence (z-score)” value read?
**A.** Its value is -0.49.

**Q.** Which “phospho-S6 immunofluorescence (z-score)” value does the source give for C[C@H]1C[C@H]2[C@@H]3CCC4=CC(=O)C=C[C@]4(C)[C@H]3C(=O)C[C@]2(C)[C@@]1(O)C(=O)CO [Meprednisone] (compound 10 µM) here?
**A.** Its value is -0.52.

**Q.** COc1cc(NC(=O)c2ccccn2)ccc1Cl (compound 10 µM) was tested. Which “phospho-S6 immunofluorescence (z-score)” value did it give?
**A.** The value was 0.28.

**Q.** How did the “phospho-S6 immunofluorescence (z-score)” value turn out when CCCN(CCc1cccs1)[C@H]1CCc2c(O)cccc2C1 [Rotigotine (Hydrochloride)] (compound 10 µM) was run?
**A.** The value was -0.63.

**Q.** CC1(C)O[C@@H]2C[C@H]3[C@@H]4CCC5=CC(=O)C=C[C@]5(C)[C@@]4(F)[C@@H](O)C[C@]3(C)[C@]2(C(=O)CO)O1 [Triamcinolone (acetonide)] (compound 10 µM) was tested. Which “phospho-S6 immunofluorescence (z-score)” value did it give?
**A.** Its value is -1.2.

**Q.** For CN(C)C(=O)CCSC(SCCC(=O)O)c1cccc(/C=C/c2ccc3ccc(Cl)cc3n2)c1 (configuration not stated) [MK-571 (sodium salt)] (compound 10 µM), which “phospho-S6 immunofluorescence (z-score)” value is on record?
**A.** Its value is 1.28.

**Q.** How did the “phospho-S6 immunofluorescence (z-score)” value turn out when CCC(=O)O[C@]1(C(=O)CCl)[C@@H](C)C[C@H]2[C@@H]3CCC4=CC(=O)C=C[C@]4(C)[C@@]3(F)[C@@H](O)C[C@@]21C [Clobetasol propionate] (compound 10 µM) was run?
**A.** The value was 0.7.

**Q.** With Cc1cc(NC(=O)NCCN2CCC(O)(Cc3ccccc3)CC2)c2ccccc2n1 [Palosuran] (compound 10 µM) as the compound, how does the “phospho-S6 immunofluorescence (z-score)” value read?
**A.** The value was -0.2.

**Q.** Which “phospho-S6 immunofluorescence (z-score)” value does the source give for CN1CCC(=C2c3ccccc3C=Cc3ccccc32)CC1 [Cyproheptadine (hydrochloride)] (compound 10 µM) here?
**A.** Its value is 0.16.

**Q.** Which “phospho-S6 immunofluorescence (z-score)” value does the source give for COC(=O)[C@H](c1ccccc1Cl)N1CCc2sccc2C1 [Clopidogrel (hydrogen sulfate)] (compound 10 µM) here?
**A.** Its value is -0.92.

**Q.** How did the “phospho-S6 immunofluorescence (z-score)” value turn out when c1cc(CN2CCCNCCNCCCNCC2)ccc1CN1CCCNCCNCCCNCC1 [Plerixafor (octahydrochloride)] (compound 10 µM) was run?
**A.** Its value is -0.74.

**Q.** CCN(CCCCOC(=O)c1ccc(OC)c(OC)c1)C(C)Cc1ccc(OC)cc1 (configuration not stated) [Mebeverine (hydrochloride)] (compound 10 µM) was tested. Which “phospho-S6 immunofluorescence (z-score)” value did it give?
**A.** The value was -0.85.

**Q.** With CC(C)(C)NCC(O)c1cc(O)cc(O)c1 (configuration not stated) [Terbutaline (sulfate)] (compound 10 µM) as the compound, how does the “phospho-S6 immunofluorescence (z-score)” value read?
**A.** The value was 1.44.

**Q.** For Cc1[nH]cnc1CN1CCc2c(c3ccccc3n2C)C1=O [Alosetron (Hydrochloride)] (compound 10 µM), which “phospho-S6 immunofluorescence (z-score)” value is on record?
**A.** The value was 1.01.

**Q.** With CCN(CC)Cc1ccc(C(=O)N(CCc2ccccc2OC)[C@@H]2CCNC2)cc1 (compound 10 µM) as the compound, how does the “phospho-S6 immunofluorescence (z-score)” value read?
**A.** Its value is 0.12.

**Q.** Which “phospho-S6 immunofluorescence (z-score)” value does the source give for COc1ccc2c(c1)c(CC(=O)N1CCOCC1)c(C)n2C(=O)c1ccc(Cl)cc1 (compound 10 µM) here?
**A.** Its value is -6.12.

**Q.** Cc1nc(C(=O)N2CCC[C@H]2Cc2nnc(-c3ccccc3)o2)c(-c2ccccc2F)s1 (compound 10 µM) was tested. Which “phospho-S6 immunofluorescence (z-score)” value did it give?
**A.** The value was 0.17.

**Q.** For CN1CCN2c3ccccc3Cc3ccccc3C2C1 (configuration not stated) [Mianserin (hydrochloride)] (compound 10 µM), which “phospho-S6 immunofluorescence (z-score)” value is on record?
**A.** The value was 1.67.

**Q.** C[C@@H]1CCCN1CCc1cc2cc(-c3ccc(C#N)cc3)ccc2o1 (compound 10 µM) was tested. Which “phospho-S6 immunofluorescence (z-score)” value did it give?
**A.** The value was -0.97.

**Q.** Which “phospho-S6 immunofluorescence (z-score)” value does the source give for C[N+](C)(C)CCOC(N)=O [Carbamoylcholine (chloride)] (compound 10 µM) here?
**A.** Its value is 0.87.

**Q.** For CCN1CCC[C@H]1CNC(=O)c1cc(S(N)(=O)=O)ccc1OC [Levosulpiride] (compound 10 µM), which “phospho-S6 immunofluorescence (z-score)” value is on record?
**A.** Its value is -0.63.

**Q.** For c1ccc(CN(CC2=NCCN2)c2ccccc2)cc1 [Antazoline (hydrochloride)] (compound 10 µM), which “phospho-S6 immunofluorescence (z-score)” value is on record?
**A.** Its value is 1.23.

**Q.** How did the “phospho-S6 immunofluorescence (z-score)” value turn out when CN1C2CCCC1CC(NC(=O)c1nn(C)c3ccccc13)C2 (configuration not stated) [Granisetron (Hydrochloride)] (compound 10 µM) was run?
**A.** The value was -0.01.

**Q.** Which “phospho-S6 immunofluorescence (z-score)” value does the source give for Cc1ccccc1C(=O)Nc1ccc(C(=O)N2CCCC(O)c3cc(Cl)ccc32)c(C)c1 (configuration not stated) [Tolvaptan] (compound 10 µM) here?
**A.** The value was -0.25.

**Q.** With COc1cc(/C=C/C(=O)O)ccc1O [Ferulic acid (sodium)] (compound 10 µM) as the compound, how does the “phospho-S6 immunofluorescence (z-score)” value read?
**A.** Its value is 0.33.

**Q.** CC(C)(C)C1CCC(N(Cc2ccc(C(=O)NCCC(=O)O)cc2)C(=O)Nc2ccc(OC(F)(F)F)cc2)CC1 (configuration not stated) (compound 10 µM) was tested. Which “phospho-S6 immunofluorescence (z-score)” value did it give?
**A.** Its value is -1.64.
